Results on 16 compounds are retold here after PubChem BioAssay (NCI).

SMILES strings stand for the structures. Where “and” joins values, the source holds several entries; their conditions need not be identical. Equal values may be shown once. Compounds without any hit were thinned out: in the full panel of roughly 79,000, 15% have a hit. Unmarked numbers belong to inactive results. Calls of active or inactive are those of the source. Rule as the data show it: active = growth inhibition above about 70%; inactive = the rest.

The assay can be described thus: NCI Yeast Anticancer Drug Screen. Data for the mlh1 rad18 strain (AID 175). As to conditions: S. cerevisiae mlh1 rad18 strain growth inhibition; at 50.0 µM (retest, dose inferred, filed as 5.0); active compounds read high. In short, it runs like this:
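Test agents were incubated with a yeast strain of defined genotype (DNA damage repair defect). Inhibition of growth was derived by comparison with vehicle-exposed cultures.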
On to `CCC[N+](CCC)(CCC)CCC.N#CN=C([SH2+])[SH2+].N#CN=C([SH2+])[SH2+].[Pt+2]`, for which the growth inhibition was 57%.

Turning to `CCCCCCCC/C=C\CCCCCCCCN1CC(C(=O)[O][Pb]([CH2]C)([CH2]C)[CH2]C)CC1=O` (stereo unspecified), the growth inhibition was 72% (active).

`O=c1[nH]cc(Cn2cnc3ncccc3c2=O)c(=O)[nH]1`: the growth inhibition is -5%. Under `CC(C)(C)C1=CC(=C/C=C/c2cc(C(C)(C)C)[o+]c(C(C)(C)C)c2)C=C(C(C)(C)C)O1` stands 95% (active); under `S=C(S)N1CCCCC1`, 56% and 27%; under `CN[C@H]1C[C@@H]2O[C@@](C)([C@H]1OC)n1c3ccccc3c3c4c(c5c6ccccc6n2c5c31)C(=O)NC4`, 99% (active). Under `CC(C)(C)OOC(=O)c1ccccc1` stands 99% (active); under `ClCCN(CCCl)CCN1c2ccccc2Sc2ccc3ccccc3c21`, 78% (active); under `CCOC(=O)c1ccccc1N`, 4%. Under `Cn1cnc(C(=N)[Se])c1N` stands 94% (active). `Cc1ccc(NP(=O)(Oc2ccccc2)N(CCCl)CCCl)cc1` (stereo unspecified): the growth inhibition is -5%. `CCOC(=O)C1=C(C)NC(=O)NC1c1ccc(N(CCCl)CCCl)cc1Cl` (stereo unspecified): the growth inhibition was 88% (active). Then `ClC(C[n+]1ccccc1)c1ccccc1` (stereo unspecified), with 51%.

Consider `CCCCCCCC1(c2ccc(N)cc2)CCC(=O)NC1=O` (stereo unspecified), for which the growth inhibition was 35%.

Turning to `COC(=O)C(CCCN=C(N)N[N+](=O)[O-])NC(=O)c1ccc2c(c1O)C(=O)c1ccccc1C2=O` (stereo unspecified), the growth inhibition is 20%. Then `Cc1cc(N(CCCl)CCCl)ccc1CN1CCCN(Cc2ccc(N(CCCl)CCCl)cc2C)C1c1ccc(N(CCCl)CCCl)cc1C`, with 98% (active).
